Results: PubChem BioAssay
The source made the active and inactive calls. Unless noted, how the calls were made is not given here.

Key:
[1] = tested on: Wnt5a (protein binding on small-molecule microarray); experiment: small molecules binding Wnt5a protein – biophysical, small-molecule microarray, 635/667 nm fluorescence, primary screen (AID 1142); conditions: 635 nm fluorescence, higher = more signal;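 further: fluorescence read at 667 nm with signal to noise per printed feature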
[2] = ATP-based viability of Huh7 replicon cells – cell-based, CellTiter-Glo luminescence, basal, 48 h, cytotoxicity control for HCV replication inhibitor project, primary screen (AID 1143); conditions: higher = more signal, called active from +8 up or from −8 down;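 further: Huh7 hepatoma cells carrying a hepatitis C replication reporter with no stimulus; test concentration not given here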
[3] = Pseudomonas biofilm growth suppression – PAO1 strain, BacTiter-Glo luminescence, LB-PBS, primary screen (AID 1144); conditions: P. aeruginosa PAO1 biofilm, 12 h, higher = more signal
[4] = basal CRE-LacZ reporter activity in PC12 – cell-based, unstimulated, primary screen (AID 1145); conditions: no forskolin, luminescence, 4.5 h, higher = more signal, called active from +8 up or from −8 down
[5] = forskolin-driven CRE-LacZ activity in PC12 – cell-based, CRE-LacZ reporter, forskolin-stimulated, primary screen (AID 1146); conditions: luminescence, 4.5 h, higher = more signal, called active from +8 up or from −8 down;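 further: PC12 cells with 6xCRE LacZ reporter stimulated by forskolin 10 µM; beta-galactosidase reporter signal reflecting CREB driven transcription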
[6] = biological target: Streptavidin (Streptomyces avidinii) (UniProt P22629); experiment: compounds binding control protein streptavidin – biophysical, small-molecule microarray, 635/667 nm fluorescence, artefact control for SMM compound annotation, primary screen (AID 1147); conditions: higher = more signal;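 further: signal reflects streptavidin binding to arrayed compounds as a control protein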
[7] = probe aInhba binding on compound microarray – biochemical, small-molecule microarray, 635/667 nm fluorescence, primary screen (AID 1148); conditions: higher = more signal;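 further: score merges 667nm spot fluorescence with signal-to-noise for antibody binding to printed compounds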
Torsin-1A (Homo sapiens) [8] = biological target: Torsin-1A (Homo sapiens) (UniProt O14656); experiment: TOR1A wild-type binding on microarray – cell lysate, small-molecule microarray, lysate, 635/667 nm, primary screen (AID 1149); conditions: COS7 hTOR1A-WT lysate, 635 nm fluorescence, higher = more signal
Torsin-1A (Homo sapiens) [9] = biological target: Torsin-1A (Homo sapiens) (UniProt O14656); experiment: torsin A mutant lysate binding on microarrays – cell lysate, small-molecule microarray, COS7 lysate, 635/667 nm fluorescence, primary screen (AID 1150); conditions: COS7 hTOR1A mutant lysate, 635 nm fluorescence, higher = more signal;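 further: score pools 667 nm emission and signal to noise measuring lysate protein binding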
[10] = tested on: Sonic hedgehog protein (Shh); experiment: Sonic hedgehog microarray binding compounds – biochemical, small-molecule microarray, 635/667 nm fluorescence, primary screen (AID 1151); conditions: 635 nm fluorescence, higher = more signal;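 further: Shh protein binding to compounds spotted on small-molecule microarray slides; score combines spot fluorescence intensity with signal-to-noise across triplicate slides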
[11] = optical density shifts of acrAB sulA E. coli – strain DRC41, OD650, 48 h, E. coli filamentation inducer project, primary screen (AID 1152); conditions: higher = more signal, called active from +8 up or from −8 down;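 further: E. coli MC1000 strain DRC41 lacking acrAB efflux pump and sulA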
[12] = probe aLefty1 binding on compound microarray – biochemical, small-molecule microarray, 635/667 nm fluorescence, primary screen (AID 1153); conditions: higher = more signal;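 further: score merges spot fluorescence with signal-to-noise ratio from the scanned slide images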
[13] = plasmodial surface anion channel blockers, osmotic lysis – cell-based, P. falciparum Indochina, OD700, 1 h, primary screen (AID 1154); conditions: P. falciparum Indochina infected RBC osmotic lysis, higher = more signal, called active from +8 up or from −8 down
[14] = plasmodial surface anion channel blockers, osmotic lysis – cell-based, P. falciparum Indochina, OD700, 2 h, primary screen (AID 1155);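 further: lysis reports solute entry through the parasite surface anion channel PSAC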; conditions: P. falciparum Indochina infected erythrocytes, higher = more signal, called active from +8 up or from −8 down
[15] = changes in parasitized red cell lysis, either direction – P. falciparum Indochina, OD700, 3 h, PSAC antagonist project, primary screen (AID 1156); conditions: P. falciparum-infected erythrocytes, osmotic lysis, higher = more signal, called active from +8 up or from −8 down
[16] = plasmodial surface anion channel blockers, osmotic lysis – cell-based, P. falciparum Indochina, OD700, 18 h, primary screen (AID 1157); conditions: P. falciparum Indochina infected erythrocytes, osmotic lysis OD700, 18 h; higher = more signal, called active from +8 up or from −8 down
[17] = S6 kinase pathway phospho-S6 level changes – cell-based, A549, cytoblot, luminescence, serum-stimulated, primary screen (AID 1158); conditions: 5 h, higher = more signal;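 further: serum-stimulated A549 lung adenocarcinoma cells; signal is phosphorylated S6 detected by cytoblot immunostaining with HRP secondary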
[18] = biological target: NADPH oxidase 2 (Homo sapiens) (UniProt P04839); experiment: compounds shifting NOX2 Amplex Red fluorescence – cell-based, HEK293-NOX2, PMA-stimulated, NOX inhibitor project, primary screen (AID 1159); conditions: 45 min, higher = more signal, called active from +8 up or from −8 down; further: test concentration not given here
[19] = biological target: NADPH oxidase 4 (Homo sapiens) (UniProt Q9NPH5); experiment: compounds shifting NOX4 Amplex Red fluorescence – cell-based, HEK293-NOX4, tetracycline-induced, NOX inhibitor project, primary screen (AID 1160); conditions: HEK293-NOX4, Amplex Red H2O2 fluorescence, 45 min; higher = more signal, called active from +8 up or from −8 down
[20] = biological target: NADPH oxidase 5 (Homo sapiens) (UniProt Q96PH1); experiment: compounds shifting NOX5 Amplex Red fluorescence – cell-based, HEK293-NOX5, NOX inhibitor project, primary screen (AID 1161); conditions: HEK293-NOX5, ionomycin, 45 min, higher = more signal
Sequence of NADPH oxidase 5 (Homo sapiens) (Q96PH1 whole entry, looked up): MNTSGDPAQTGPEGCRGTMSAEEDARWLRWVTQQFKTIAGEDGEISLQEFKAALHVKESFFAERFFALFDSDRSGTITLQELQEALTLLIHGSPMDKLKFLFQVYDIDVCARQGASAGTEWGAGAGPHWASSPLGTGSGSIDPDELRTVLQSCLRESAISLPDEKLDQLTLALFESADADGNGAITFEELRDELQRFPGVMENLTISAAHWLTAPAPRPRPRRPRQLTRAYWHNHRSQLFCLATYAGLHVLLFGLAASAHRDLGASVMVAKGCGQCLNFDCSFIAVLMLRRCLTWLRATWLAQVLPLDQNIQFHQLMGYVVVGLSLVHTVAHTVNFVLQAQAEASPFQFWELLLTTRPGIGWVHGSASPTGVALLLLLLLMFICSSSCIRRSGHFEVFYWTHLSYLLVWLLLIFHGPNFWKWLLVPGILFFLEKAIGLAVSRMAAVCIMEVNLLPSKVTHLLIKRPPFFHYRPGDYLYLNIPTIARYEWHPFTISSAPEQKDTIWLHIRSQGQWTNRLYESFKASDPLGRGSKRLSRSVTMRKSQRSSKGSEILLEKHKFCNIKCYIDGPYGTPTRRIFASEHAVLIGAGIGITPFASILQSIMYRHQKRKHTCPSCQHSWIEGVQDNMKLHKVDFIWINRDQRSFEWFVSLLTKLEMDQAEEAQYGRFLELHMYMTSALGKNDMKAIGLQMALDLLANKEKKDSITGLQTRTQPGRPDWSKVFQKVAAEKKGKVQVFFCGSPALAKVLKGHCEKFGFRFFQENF

Sequence of Streptavidin (Streptomyces avidinii) (P22629 whole entry, looked up): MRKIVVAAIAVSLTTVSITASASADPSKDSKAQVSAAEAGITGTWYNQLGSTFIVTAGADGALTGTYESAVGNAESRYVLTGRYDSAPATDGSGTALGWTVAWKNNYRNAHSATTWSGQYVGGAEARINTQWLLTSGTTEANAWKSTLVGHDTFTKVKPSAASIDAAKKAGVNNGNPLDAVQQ
Sequence of Torsin-1A (Homo sapiens) (O14656 whole entry, looked up): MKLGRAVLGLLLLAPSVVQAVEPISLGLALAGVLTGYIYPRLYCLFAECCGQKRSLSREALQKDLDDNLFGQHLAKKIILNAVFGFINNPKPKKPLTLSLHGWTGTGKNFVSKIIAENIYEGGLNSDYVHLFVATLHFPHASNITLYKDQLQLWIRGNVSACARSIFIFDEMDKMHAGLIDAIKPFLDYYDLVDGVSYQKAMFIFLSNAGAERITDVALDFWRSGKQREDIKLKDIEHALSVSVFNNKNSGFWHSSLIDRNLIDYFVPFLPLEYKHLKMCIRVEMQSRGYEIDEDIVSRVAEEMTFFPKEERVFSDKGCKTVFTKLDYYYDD
Sequence of NADPH oxidase 2 (Homo sapiens) (P04839 whole entry, looked up): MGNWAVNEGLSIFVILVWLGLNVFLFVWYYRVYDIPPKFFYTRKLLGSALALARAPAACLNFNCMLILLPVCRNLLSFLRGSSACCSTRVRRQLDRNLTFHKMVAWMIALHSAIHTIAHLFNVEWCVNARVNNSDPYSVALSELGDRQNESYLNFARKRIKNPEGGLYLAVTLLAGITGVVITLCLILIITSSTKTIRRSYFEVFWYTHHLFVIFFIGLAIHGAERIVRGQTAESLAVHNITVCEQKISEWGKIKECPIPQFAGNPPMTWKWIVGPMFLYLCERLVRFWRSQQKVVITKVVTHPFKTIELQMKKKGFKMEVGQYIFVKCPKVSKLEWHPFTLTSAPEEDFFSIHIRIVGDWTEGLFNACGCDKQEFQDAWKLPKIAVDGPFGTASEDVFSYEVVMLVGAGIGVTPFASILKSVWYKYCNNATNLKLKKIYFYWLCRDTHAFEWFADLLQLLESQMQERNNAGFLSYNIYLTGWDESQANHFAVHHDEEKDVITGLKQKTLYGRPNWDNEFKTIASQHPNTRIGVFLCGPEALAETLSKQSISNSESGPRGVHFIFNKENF
Sequence of NADPH oxidase 4 (Homo sapiens) (Q9NPH5 whole entry, looked up): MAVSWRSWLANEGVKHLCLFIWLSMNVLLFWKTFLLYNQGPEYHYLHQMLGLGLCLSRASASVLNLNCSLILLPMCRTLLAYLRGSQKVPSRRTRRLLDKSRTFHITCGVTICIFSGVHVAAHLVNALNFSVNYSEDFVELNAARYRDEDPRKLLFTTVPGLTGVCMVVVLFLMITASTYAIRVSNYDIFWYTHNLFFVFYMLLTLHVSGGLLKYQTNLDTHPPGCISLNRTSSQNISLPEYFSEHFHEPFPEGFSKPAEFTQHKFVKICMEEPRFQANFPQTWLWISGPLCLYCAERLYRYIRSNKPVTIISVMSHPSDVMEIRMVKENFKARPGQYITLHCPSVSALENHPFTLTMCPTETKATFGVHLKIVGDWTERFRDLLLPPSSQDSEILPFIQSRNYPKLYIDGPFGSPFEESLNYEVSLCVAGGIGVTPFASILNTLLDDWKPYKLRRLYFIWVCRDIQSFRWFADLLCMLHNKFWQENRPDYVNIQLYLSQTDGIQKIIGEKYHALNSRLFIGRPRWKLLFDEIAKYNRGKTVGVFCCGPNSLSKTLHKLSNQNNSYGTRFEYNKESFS

Row | Structure (SMILES) | composite z-score [1] | z-score [2] | z-score [3] | z-score [4] | z-score [5] | composite z-score [6] | composite z-score [7] | composite z-score (Torsin-1A (Homo sapiens) [8]) | composite z-score (Torsin-1A (Homo sapiens) [9]) | composite z-score [10] | z-score [11] | composite z-score [12] | z-score [13] | z-score [14] | z-score [15] | z-score [16] | z-score [17] | z-score [18] | z-score [19] | z-score [20]
1 | COc1cc(C(O)C2C=CC3C(=O)N(c4ccccc4)C(=O)C3N2Nc2ccccc2F)cc(OC)c1OC (stereo not given) | 0.36 | -1.73 (inactive) | 0.0706 (inactive) | 1.61 (inactive) | 1.05 (inactive) | 0.135 | 0.177 | 0.0422 | 0.8 | 0.429 | -1.19 (inactive) | 0.149 | 5.94 (inactive) | 1.25 (inactive) | -0.276 (inactive) | 0.462 (inactive) | -1.01 | -1.67 (inactive) | -4.07 (inactive) | -3.16
2 | Cc1ccc(S[C@]2(C(=O)NC3CC3)CC(=O)N(C(C)C)[C@@H]2c2ccc(CO)cc2I)cc1 | -0.385 | -4.82 (inactive) | -1.21 (inactive) | 0.299 (inactive) | 1.42 (inactive) | -0.677 | -0.394 | 0.778 | 0.652 | 0.677 | 0.839 (inactive) | -0.703 | 5.84 (inactive) | -0.558 (inactive) | 0.927 (inactive) | -1.31 (inactive) | 2.32 | 0.828 (inactive) | -1.91 (inactive) | -2.33
3 | C=C(C)[C@@H]1CC=C(C(O)C2C=CC3C(=O)N(C)C(=O)C3N2Nc2ccc([N+](=O)[O-])cc2[N+](=O)[O-])CC1 (stereo not given in full) | 0.291 | -0.181 (inactive) | 0.0728 (inactive) | 2.16 (inactive) | 0.386 (inactive) | 0.707 | -0.0762 | 0.414 | 1.14 | 0.413 | -1.03 (inactive) | 0.807 | 22.8 (active) | 6.33 (inactive) | 0.0383 (inactive) | 1.46 (inactive) | -1.42 | -0.188 (inactive) | 0.811 (inactive) | 2.85
4 | COc1cc(CO)cc(I)c1O[C@H]1C=C(C(=O)NCCO)C[C@@H](NC2CCCCCC2)[C@@H]1O | 0.29 | -1.65 (inactive) | 0.0741 (inactive) | 5.46 (inactive) | 0.0453 (inactive) | -0.0211 | -0.0115 | 0.0076 | 0.243 | 1.3 | 0.818 (inactive) | 0.0313 | 10.1 (active) | 1.55 (inactive) | 3.68 (inactive) | 1.09 (inactive) | 0.565 | 0.287 (inactive) | -0.789 (inactive) | -0.579
5 | OCCCC1=CC(c2ccc(CN3CCCC3)cc2)N(Cc2cccc(OC(F)(F)F)c2)CC1 (stereo not given) | -0.131 | -9.01 (active) | 0.697 (inactive) | -0.0884 (inactive) | 0.593 (inactive) | -0.69 | -0.0791 | 0.265 | -0.165 | 0.365 | -2.64 (inactive) | 0.286 | 3.61 (inactive) | 0.935 (inactive) | 0.524 (inactive) | 0.749 (inactive) | -0.791 | -5.61 (inactive) | -2.06 (inactive) | -2.16
6 | C=CCN1C(=O)[C@@]2(O[C@@H](CCn3cc([C@H](O)c4ccccc4)nn3)[C@H]([Si](C)(C)c3ccc(OC)cc3)[C@H]2C)c2cc(N3C(=O)c4cccc5cccc3c45)ccc21 | -0.654 | -3.71 (inactive) | -0.119 (inactive) | 9.39 (active) | -0.592 (inactive) | -0.253 | -0.128 | -0.488 | -0.462 | -0.339 | -0.851 (inactive) | -0.101 | 4.77 (inactive) | 1.81 (inactive) | 0.519 (inactive) | 1.31 (inactive) | 0.075 | 0.962 (inactive) | 1.57 (inactive) | 2.52
7 | C[C@@H]1ON(c2ccccc2)[C@H](c2ccccc2)[C@H]1C(=O)O | -0.0071 | 0.343 (inactive) | -0.525 (inactive) | 0.308 (inactive) | 0.411 (inactive) | 0.0265 | 0.134 | 0.404 | -0.115 | 1.01 | -0.0929 (inactive) | 0.106 | 0.348 (inactive) | -0.299 (inactive) | -0.142 (inactive) | -0.136 (inactive) | 0.0366 | -0.436 (inactive) | 0.24 (inactive) | 0.46
8 | NC(=O)N1C(=O)C2C(C1=O)C1C=C(CCCO)C2C(c2ccc(CN3CCCC3)cc2)N1Cc1cc2c(cc1Br)OCO2 (stereo not given) | -0.0793 | -1.34 (inactive) | -0.607 (inactive) | -0.205 (inactive) | -0.274 (inactive) | -0.0077 | -0.322 | 0.283 | 0.479 | 1.13 | -0.272 (inactive) | -0.276 | 1.69 (inactive) | 0.446 (inactive) | 0.604 (inactive) | 0.211 (inactive) | 0.106 | -1.07 (inactive) | 0.731 (inactive) | 0.46
